Screens (PubChem)
HP1b chromo inh = inhibitors of HP1-beta chromodomain binding to methylated histone tails. P83916. AlphaScreen HP1-beta / biotin-H3K9me3 peptide binding. Potency, µM (doses to about 114 µM), usual class: inhibitors. 0.56% of 390,000 active. AID 540317; further: nearly all actives have a fitted effect of over 70% in size
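HP1-beta protein (50 nM final) preincubated 30 min at room temperature with biotinylated H3(1-18)K9me3 peptide (50 nM) in PBS pH 7.4, 0.01% Tween-20, then compound added for 30 min. AlphaScreen streptavidin donor/nickel chelate acceptor beads (10 ug/mL final), 30 min dark, luminescence read.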
Six1-Eya2 blk = blocks human Six1 binding to Eya2 | AlphaScreen GST-Six1/His-Eya2 binding, biochemical; hits give low values | activity change, % (no concentration beside the values) | Q15475+O00167 | 0.56% of 360,000 active; in the data active means activity change below about -65%; inconclusive means mostly about -30% to -63%
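AlphaScreen luminescence read after one hour at 37 °C in darkness. Pin-transferred compounds met GST-Six1 and His-Eya2 protein (5X stock 250 nM/500 nM) plus glutathione donor and Ni-chelate acceptor beads (5X, 50 ug/mL).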
G9a block = inhibitors of human histone lysine methyltransferase G9a; AID 504332; Q96KQ7; G9a H3K9 monomethylation, AlphaScreen, 2 h; Potency, µM (series often up to 102 µM), usual class: inhibitors; 8.8% of 350,000 active; further: nearly all actives have a fitted effect of over 75% in size
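AlphaScreen detection with an anti-monomethyl H3K9 antibody quantified product after a 2 h room-temperature reaction containing 500 nM biotinylated H3K9 peptide, 20 µM SAM and 20 nM enzyme, which had been preincubated 15 min with compound.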
CtBP-E1A inh = blocks the CtBP interaction with E1A. AID 651724. activity change, % (no concentration beside the values). AlphaScreen GST-E1A/His-CtBP binding, 1536-well; hits give low values. 0.49% of 340,000 active; in the data active means activity change below about -65%; inconclusive means mostly about -30% to -63%
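In 5 uL wells, 23 nL compound meets equimolar GST-E1A and His-CtBP (5X stock 125 nM each) for 2 h, 37 °C. Beads (5X, 50 ug/mL) then 1 h, 37 °C, dark.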
JMJD2A Tudor inh = blocks the human JMJD2A Tudor domain. O75164. AlphaScreen JMJD2A-Tudor / H3K4me3 peptide binding. 4.4% of 390,000 active. Potency, µM (highest dose often 114 µM), most hits filed as inhibitors; further: nearly all actives have a fitted effect of over 50% in size
Target sequence (O75164 whole entry, looked up, the tested form may be a part): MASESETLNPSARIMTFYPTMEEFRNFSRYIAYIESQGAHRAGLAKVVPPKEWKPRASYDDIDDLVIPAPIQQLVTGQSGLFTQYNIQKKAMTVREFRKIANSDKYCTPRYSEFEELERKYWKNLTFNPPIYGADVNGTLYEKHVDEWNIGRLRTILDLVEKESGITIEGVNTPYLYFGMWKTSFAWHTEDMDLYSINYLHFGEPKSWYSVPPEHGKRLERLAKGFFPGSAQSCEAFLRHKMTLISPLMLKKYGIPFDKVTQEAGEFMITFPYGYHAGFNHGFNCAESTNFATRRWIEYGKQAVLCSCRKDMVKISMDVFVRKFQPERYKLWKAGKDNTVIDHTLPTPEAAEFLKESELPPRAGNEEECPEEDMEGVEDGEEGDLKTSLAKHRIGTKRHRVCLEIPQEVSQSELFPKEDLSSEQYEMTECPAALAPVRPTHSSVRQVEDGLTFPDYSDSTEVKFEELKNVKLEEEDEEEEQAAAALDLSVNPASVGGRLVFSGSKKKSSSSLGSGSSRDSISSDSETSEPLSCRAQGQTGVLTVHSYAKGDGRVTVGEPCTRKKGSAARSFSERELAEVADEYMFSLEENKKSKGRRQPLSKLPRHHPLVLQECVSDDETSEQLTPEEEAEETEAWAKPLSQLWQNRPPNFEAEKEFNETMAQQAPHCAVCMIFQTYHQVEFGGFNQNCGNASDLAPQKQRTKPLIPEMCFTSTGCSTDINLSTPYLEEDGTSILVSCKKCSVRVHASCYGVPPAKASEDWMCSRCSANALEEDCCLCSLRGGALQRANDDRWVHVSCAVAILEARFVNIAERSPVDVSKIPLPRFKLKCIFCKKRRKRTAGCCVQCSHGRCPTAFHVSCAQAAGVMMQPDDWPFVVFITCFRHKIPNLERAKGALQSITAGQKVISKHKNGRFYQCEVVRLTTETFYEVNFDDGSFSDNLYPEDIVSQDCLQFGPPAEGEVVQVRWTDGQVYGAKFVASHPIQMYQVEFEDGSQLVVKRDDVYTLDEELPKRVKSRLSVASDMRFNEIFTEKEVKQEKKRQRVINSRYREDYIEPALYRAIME
BAZ2B block = BAZ2B (human) inhibition; Potency, µM (titrated, usually from 114 µM), most hits filed as inhibitors; AID 504333; AlphaScreen BAZ2B-H3K14Ac peptide displacement; 4.4% of 360,000 active; Q9UIF8; further: nearly all actives have a fitted effect of over 60% in size
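AlphaScreen displacement: compounds (up to 110uM) incubated 30 min at room temperature with a preformed 50 nM BAZ2B/50 nM biotinylated H3K14Ac peptide complex in PBS pH 7.4 with Tween-20. Donor and acceptor beads at 10 ug/mL final added, 20 min light-protected before reading.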
Each line names hits and unclear results; the compound was inactive in the other large screens; ! = not confirmed by another sample. Shown are actives, neighbours in structure and some others; about 10% of the full set was active somewhere. Unless noted, the call rests on the fitted dose curve; in most records, active means well fitted inhibition curve with a large enough effect; inconclusive means small, poorly fitted or top-dose-only effect; inactive means no such curve, though single readings can be large or run the other way.

Cc1ccc(-c2n[nH]c(=S)n2C)cc1Cl	G9a block inconclusive, JMJD2A Tudor inh 3.2µM
CCN(CCCNC(=O)C1CCN(S(=O)(=O)c2c(C)[nH]c(=O)[nH]c2=O)CC1)c1cccc(C)c1	G9a block 50µM
Cc1ccc(NC(=O)Cn2c(=O)n(Cc3ccco3)c(=O)c3sc4ccccc4c32)c(C)c1	none (no result: Six1-Eya2 blk, CtBP-E1A inh)
CCOc1ncccc1C(=O)OCc1c(F)cccc1Cl	none (no result: BAZ2B block)
Cc1cc(C(=O)Cn2cnc3ccc(Cl)cc3c2=O)c(C)n1C1CC1	none (no result: G9a block, BAZ2B block)
O=C1NC(=O)/C(=C\c2ccsc2)N1	JMJD2A Tudor inh 31.6µM
COC(=O)[C@@H](NCc1cccc(CN[C@H](C(=O)OC)c2ccccc2)c1)c1ccccc1	none
CC(Nc1ccc(Br)cc1)C(=O)N/N=C/c1ccccc1OCc1ccccc1 (stereo not given)	none
CCS(=O)(=O)N1CCN(S(=O)(=O)c2ccccc2[N+](=O)[O-])CC1	BAZ2B block inconclusive
Cc1nc(NC(=O)c2ccccc2)sc1-c1csc(Nc2ccc(Cl)cc2)n1	G9a block 44.7µM (no result: HP1b chromo inh, Six1-Eya2 blk, CtBP-E1A inh, JMJD2A Tudor inh)
COc1cccc(OC)c1C(=O)Nc1ccccc1N1CCCCC1	JMJD2A Tudor inh inconclusive
NC(=O)CC(NC(=O)c1cccc(Br)c1)c1ccc(N2CCC(N3CCCCC3)CC2)c([N+](=O)[O-])c1 (stereo not given)	G9a block 45µM
Cn1c(-c2csc(-c3cccc(C(F)(F)F)c3)n2)n[nH]c1=S	G9a block inconclusive
CCOc1ccc(-c2nnc3ccc(SCC(=O)Nc4cc(C)on4)nn23)cc1	none
CCc1nnc(NC(=O)CCC(=O)NC2CCCCCCC2)s1	none (no result: CtBP-E1A inh)
O=C1c2cccc(NCCNCCO)c2C(=O)c2cccc(NCCNCCO)c21	HP1b chromo inh inconclusive, Six1-Eya2 blk -71, JMJD2A Tudor inh 35µM (no result: G9a block, BAZ2B block)
COc1ccccc1N1CCN(C(=S)NC(=O)/C=C/c2ccccc2)CC1	none
CC(C)Oc1cccc(-c2cc(C(=O)NC(=S)N(C)c3ccccc3C(=O)O)c3ccccc3n2)c1	HP1b chromo inh inconclusive, G9a block 22µM
O=c1[nH]c(C2C3CC4CC(C3)CC2C4)nc2ccccc12 (stereo not given)	none
O=C(NNC(=O)C1CCC(C(=O)NNC(=O)c2cccs2)CC1)c1cccs1 (stereo not given)	none
CCCCOc1ccc(CSc2n[nH]c(C)n2)cc1	G9a block 28.2µM
COc1cc(C2CC(=O)C3=C(C2)Nc2ncnn2C3c2cccs2)cc(OC)c1OC (stereo not given)	none
CC(Sc1nnc(COc2ccc(Cl)cc2)o1)C(=O)Nc1ccc(N2CCOCC2)cc1 (stereo not given)	G9a block 35µM
C=C1N(C)c2cc([N+](=O)[O-])c(N)cc2C1(C)C	HP1b chromo inh inconclusive, Six1-Eya2 blk inconclusive, G9a block 32µM, JMJD2A Tudor inh inconclusive, BAZ2B block 45µM
CCCc1cc(=O)[nH]c2nnc(SCC(=O)NC3CCCC3)n12	G9a block 18µM
CN(C)CCNc1ncnc2c1ncn2[C@H]1CN(Cc2ccncc2)C[C@@H](CO)O1	none (no result: HP1b chromo inh, G9a block, JMJD2A Tudor inh, BAZ2B block)
O=C(CSc1ccc(-c2ccccn2)nn1)N1CCCC1	Six1-Eya2 blk -92, G9a block 3.5µM, JMJD2A Tudor inh 3.2µM, BAZ2B block 7.1µM
O=Cc1cc(N=Nc2ccc(S(=O)(=O)O)cc2)ccc1O	none (no result: G9a block, BAZ2B block)
CCOC12NC(=O)CC(=O)N1C(c1ccccc1)=CS2 (stereo not given)	G9a block 50µM
CC(=O)N1[C@H](C)C=C[C@]1(Cc1ccccc1)C(=O)NCCc1c[nH]c2ccccc12	G9a block inconclusive, BAZ2B block inconclusive
CC(C)NC(=O)CSc1nc(N)c(NC(=O)c2ccco2)c(=O)[nH]1	none
c1ccc(SCCCCN2CCOCC2)cc1	none (no result: CtBP-E1A inh)
CC(C)CCN1C(=O)c2ccc(C(=O)Nc3ccc(Br)cc3C(=O)O)cc2C1=O	JMJD2A Tudor inh 56µM, BAZ2B block 45µM (no result: G9a block, CtBP-E1A inh)
O=C1C=C(N2CCOCC2)C2(CCCCC2)O1	G9a block 45µM, BAZ2B block inconclusive
CCOc1ccc(-n2c(Cc3cc(=O)[nH]c(=O)[nH]3)nnc2SCC(N)=O)cc1	G9a block 45µM, BAZ2B block inconclusive
O=[N+]([O-])c1cccc(Oc2cnccn2)c1	none
CS(=O)(=O)N1CCC2(CCCN(c3ccccn3)C2)CC1	none (no result: HP1b chromo inh, Six1-Eya2 blk, CtBP-E1A inh, JMJD2A Tudor inh, BAZ2B block)
COc1ccc(N2CCN(C(=O)CN(c3cccc(Br)c3)S(C)(=O)=O)CC2)cc1	JMJD2A Tudor inh inconclusive, BAZ2B block inconclusive
CC1CCc2sc(-c3n[nH]c(=S)o3)cc2C1 (stereo not given)	G9a block 13µM, BAZ2B block inconclusive
CCOc1ccccc1N1CCN(C/C=C/c2ccc(N(C)C)cc2)CC1	HP1b chromo inh 25.1µM, Six1-Eya2 blk -76.5, G9a block 10µM, CtBP-E1A inh inconclusive, JMJD2A Tudor inh 5.62µM, BAZ2B block 5.62µM
O=C(CSc1nnc(-c2ccccc2)o1)c1cccc([N+](=O)[O-])c1	none (no result: Six1-Eya2 blk, CtBP-E1A inh)
CN(C)c1ccc(CNCCC2CCOC(C)(C)C2)cc1 (stereo not given)	G9a block 45µM, BAZ2B block inconclusive (no result: HP1b chromo inh, Six1-Eya2 blk, CtBP-E1A inh, JMJD2A Tudor inh)
CCOC(=O)C1=C(C)N(c2ccccc2)C(=O)/C1=C\c1ccc(O)c(OC)c1	HP1b chromo inh inconclusive, G9a block 3.2µM, JMJD2A Tudor inh 5µM, BAZ2B block inconclusive
O=S(=O)(c1ccccc1)c1nc(-c2cccc(Cl)c2)oc1N1CCOCC1	G9a block 39.8µM, BAZ2B block inconclusive
Cn1cc(Br)c(C(=O)NC(=S)N2CCN(c3ccccn3)CC2)n1	G9a block 40µM, BAZ2B block inconclusive
O=C(NCc1ccncc1)C1=NN(c2ccccc2)C(=O)CC1	G9a block 25.1µM
COc1cc(C)c(CNC2CCCCC2)cc1C	HP1b chromo inh inconclusive, G9a block 32µM, JMJD2A Tudor inh 5µM, BAZ2B block inconclusive
Cc1onc(-c2ccccc2)c1C(=O)Nc1ncc([N+](=O)[O-])s1	G9a block 44.7µM
COc1ccccc1[C@@H]1C(c2cccc(Cl)c2)=NN(c2ccc(Br)cc2)[C@H]1C(=O)N1CCOC1=O	none
